Measurements as given in the supplement of paper PMC8728848.
Shown is part of a subset that was picked to be rich in the strongest signals.

Legend:
Assay in all cases: glycan array binding signal (z-score within array); higher = stronger binding
Settings in all cases: glycan notation: IUPAC condensed, linker removed
[1] = molecular target: Fuc(a1-2)Gal(b1-3)[Fuc(a1-4)]GlcNAc(b1-2)Man(a1-3)[Fuc(a1-2)Gal(b1-3)[Fuc(a1-4)]GlcNAc(b1-2)Man(a1-3)]Man(b1-4)GlcNAc(b1-4)GlcNAc
How it was run: (§1)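 Glycan array data were curated from 3228 arrays in the Consortium for Functional Glycomics database and kept only where the protein sequence was available. Glycan names were converted to IUPAC-condensed notation, and columns mapping to the same glycan were averaged. The binding signal is a within-array Z-score, averaged across arrays of the same protein sequence at different concentrations or buffers and across linkers. Negative Z-scores can be read as non-binding.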

[2] = molecular target: Fuc(a1-2)Gal(b1-4)Fuc(a1-3)]GlcNAc(b1-2)Man(a1-3)[Fuc(a1-2)Gal(b1-4)[Fuc(a1-3)]GlcNAc(b1-2)Man(a1-6)]Man(b1-4)GlcNAc(b1-4)GlcNAc
How it was run: as §1

[3] = molecular target: Fuc(a1-2)Gal(b1-4)GlcNAc(b1-2)Man(a1-3)[Fuc(a1-2)Gal(b1-4)GlcNAc(b1-2)Man(a1-6)]Man(b1-4)GlcNAc(b1-4)[Fuc(a1-6)]GlcNAc
How it was run: as §1

[4] = molecular target: Fuc(a1-2)Gal(b1-4)[Fuc(a1-3)]GlcNAc
How it was run: as §1

[5] = molecular target: Fuc(a1-2)Gal(b1-4)[Fuc(a1-3)]GlcNAc(b1-2)Man(a1-3)[Fuc(a1-2)Gal(b1-4)[Fuc(a1-3)]GlcNAc(b1-2)Man(a1-6)]Man(b1-4)GlcNAc(b1-4)GlcNAc
How it was run: as §1

[6] = molecular target: Fuc(a1-2)[GalNAc(a1-3)]Gal(b1-3)GalNAc(a1-3)[Fuc(a1-2)]Gal(b1-4)GlcNAc
How it was run: as §1

[7] = molecular target: Fuc(a1-2)[GalNAc(a1-3)]Gal(b1-3)GalNAc(b1-3)Gal(a1-4)Gal(b1-4)Glc
How it was run: as §1

[8] = molecular target: Fuc(a1-2)[GalNAc(a1-3)]Gal(b1-4)GlcNAc(b1-3)Gal(b1-4)GlcNAc
How it was run: as §1

[9] = molecular target: Fuc(a1-2)[GalNAc(a1-3)]Gal(b1-4)GlcNAc(b1-3)Gal(b1-4)GlcNAc(b1-3)Gal(b1-4)GlcNAc
How it was run: as §1

[10] = molecular target: Fuc(a1-2)[GalNAc(a1-3)]Gal(b1-4)GlcNAc(b1-6)GalNAc
How it was run: as §1

[11] = molecular target: Fuc(a1-2)[GalNAc(a1-4)]Gal(b1-4)GlcNAc
How it was run: as §1

[12] = molecular target: Fuc(a1-3)[Gal(b1-4)]GlcNAc(b1-4)Gal(b1-4)[Fuc(a1-3)]GlcNAc(b1-4)Gal(b1-4)[Fuc(a1-3)]GlcNAc
How it was run: as §1

[13] = molecular target: Fuc(a1-3)[Gal(b1-4)]GlcNAc(b1-6)[Gal(b1-3)GlcNAc(b1-3)]Gal(b1-4)Glc
How it was run: as §1

Gal(a1-3)Gal(b1-4)Glc = molecular target: Gal(a1-3)Gal(b1-4)Glc
How it was run: as §1

Gal(b1-2)Gal = molecular target: Gal(b1-2)Gal
How it was run: as §1

[14] = molecular target: Gal(b1-3)Gal(b1-4)GlcNAc(b1-2)Man(a1-3)[Gal(b1-3)Gal(b1-4)GlcNAc(b1-2)Man(a1-6)]Man(b1-4)GlcNAc(b1-4)GlcNAc
How it was run: as §1

Gal(b1-3)GlcNAc(b1-2)Man = molecular target: Gal(b1-3)GlcNAc(b1-2)Man
How it was run: as §1

[15] = molecular target: Gal(b1-3)GlcNAc(b1-3)Gal(b1-4)GlcNAc(b1-6)[Gal(b1-3)GlcNAc(b1-3)]Gal(b1-4)Glc
How it was run: as §1

[16] = molecular target: Gal(b1-3)[Fuc(a1-4)]GlcNAc(b1-2)Man(a1-3)[Gal(b1-3)[Fuc(a1-4)]GlcNAc(b1-2)Man(a1-6)]Man(b1-4)GlcNAc(b1-4)[Fuc(a1-6)]GlcNAc
How it was run: as §1

[17] = molecular target: Gal(b1-3)[GlcNAc(b1-6)]GalNAc
How it was run: as §1

[18] = molecular target: Gal(b1-3)[Neu5Ac(b2-6)]GalNAc
How it was run: as §1

[19] = molecular target: Gal(b1-4)GlcNAc(b1-2)Man(a1-6)[GlcNAc(b1-2)Man(a1-3)]Man(b1-4)GlcNAc(b1-4)GlcNAc
How it was run: as §1

[20] = molecular target: Gal(b1-4)GlcNAc(b1-2)[Gal(b1-4)GlcNAc(b1-6)]Man(a1-6)[GlcNAc(b1-4)][Gal(b1-4)GlcNAc(b1-2)[Gal(b1-4)GlcNAc(b1-4)]Man(a1-3)]Man(b1-4)GlcNAc(b1-4)[Fuc(a1-6)]GlcNAc
How it was run: as §1

[21] = molecular target: Gal(b1-4)GlcNAc(b1-3)Gal(b1-4)GlcNAc(b1-3)Gal(b1-4)GlcNAc(b1-2)[Gal(b1-4)GlcNAc(b1-3)Gal(b1-4)GlcNAc(b1-3)Gal(b1-4)GlcNAc(b1-6)]Man(a1-6)[Gal(b1-4)GlcNAc(b1-3)Gal(b1-4)GlcNAc(b1-3)Gal(b1-4)GlcNAc(b1-2)Man(a1-3)]Man(b1-4)GlcNAc(b1-4)[Fuc(a1-6)]GlcNAc
How it was run: as §1

[22] = molecular target: Gal(b1-4)GlcNAc(b1-3)Gal(b1-4)GlcNAc(b1-3)Gal(b1-4)GlcNAc(b1-3)Gal(b1-4)GlcNAc(b1-3)Gal(b1-4)GlcNAc(b1-2)Man(a1-3)[Gal(b1-4)GlcNAc(b1-3)Gal(b1-4)GlcNAc(b1-3)Gal(b1-4)GlcNAc(b1-3)Gal(b1-4)GlcNAc(b1-3)Gal(b1-4)GlcNAc(b1-2)Man(a1-6)]Man(b1-4)GlcNAc(b1-4)[Fuc(a1-6)]GlcNAc
How it was run: as §1

Gal3S6S(b1-4)GlcNAc = molecular target: Gal3S6S(b1-4)GlcNAc
How it was run: as §1

Gal4S(b1-4)GlcNAc = molecular target: Gal4S(b1-4)GlcNAc
How it was run: as §1

Gal6S(b1-3)GlcNAc6S = molecular target: Gal6S(b1-3)GlcNAc6S
How it was run: as §1

B1: HPA (Helix pomatia), Q575S3 (protein)
chain: MWAHLTGLLLICALSLSAAQRAQTGEIDCGSDSSWPKDPSDNPNRDNTREIVKHVTFSPQFCREPKVILSVTTLDAEHTKNLRYEARLKSVSPSGLSASCYSWHDGTIYRMKLSWLAVED
- glycan array binding signal (z-score) [1]: -0.229
- glycan array binding signal (z-score) [2]: -0.186
- glycan array binding signal (z-score) [3]: -0.229
- glycan array binding signal (z-score) [4]: -0.264
- glycan array binding signal (z-score) [5]: -0.221
- glycan array binding signal (z-score) [6]: 4.9
- glycan array binding signal (z-score) [7]: 4.46
- glycan array binding signal (z-score) [8]: 4.44
- glycan array binding signal (z-score) [9]: 4.28
- glycan array binding signal (z-score) [10]: 2.54
- glycan array binding signal (z-score) [11]: 5.52
- glycan array binding signal (z-score) [12]: -0.271
- glycan array binding signal (z-score) [13]: -0.251
- glycan array binding signal (z-score) (Gal(a1-3)Gal(b1-4)Glc): -0.261
- glycan array binding signal (z-score) (Gal(b1-2)Gal): -0.259
- glycan array binding signal (z-score) [14]: -0.266
- glycan array binding signal (z-score) (Gal(b1-3)GlcNAc(b1-2)Man): 0.558
- glycan array binding signal (z-score) [15]: -0.246
- glycan array binding signal (z-score) [16]: -0.227
- glycan array binding signal (z-score) [17]: -0.265
- glycan array binding signal (z-score) [18]: -0.268
- glycan array binding signal (z-score) [19]: -0.239
- glycan array binding signal (z-score) [20]: -0.252
- glycan array binding signal (z-score) [21]: -0.25
- glycan array binding signal (z-score) [22]: -0.253
- glycan array binding signal (z-score) (Gal3S6S(b1-4)GlcNAc): -0.266
- glycan array binding signal (z-score) (Gal4S(b1-4)GlcNAc): -0.267
- glycan array binding signal (z-score) (Gal6S(b1-3)GlcNAc6S): -0.242
